According to PubChem BioAssay AID743279 (National Center for Advancing Translational Sciences (NCATS), 2014):
In all, about 360,000 compounds went through this assay and about 17,000 (4.7%) were called active. Another 5% or so got no clear call; they are omitted. Rule as the data show it: active = activity change below about -50%; inconclusive = mostly about -30% to -49%; inactive = weaker than that. This excerpt belongs to a sample that is enriched for actives.

Assay: qHTS for Inhibitors of Inflammasome Signaling: IL-1-beta AlphaLISA Primary Screen
Conditions: THP-1 LPS/ATP IL-1B secretion, 16 h; at 57.5 µM, active compounds read low
How it was run: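 Secreted IL-1B measured by AlphaLISA bead assay after 16 h compound exposure of THP-1 cells; compounds (final up to 57.5 uM) added 1 h before LPS (250 ng/mL) and ATP (1.25 mM) stimulation; lower signal means less secretion.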
% is scaled to controls: 0 for no effect and ±100 for the full control effect.

Activity change, inactive:
CN1CCN(c2ccc3c(c2)OC[C@H](Cc2ccccc2)NS3(=O)=O)CC1 2.92%
CC(C(=O)NC1CCCC1)N1CCN(S(=O)(=O)c2ccccc2Cl)CC1 (stereo not given) -3.55%
CCC(c1nnnn1Cc1ccccc1)N(Cc1cc2cc(OC)ccc2[nH]c1=O)CC1CCCO1 (stereo not given) 0%
O=C1CSC(=S)N1/N=C/c1ccc(O)c([N+](=O)[O-])c1 23.5%
COc1ccc(S(=O)(=O)N(C)C[C@@H]2Oc3ccc(NS(=O)(=O)c4cn(C)cn4)cc3C(=O)N([C@@H](C)CO)C[C@@H]2C)cc1 -3.54%
CSc1ncc(Sc2ccccc2)c(C(=O)O)n1 5.96%
CCC(=O)c1ccc(OCC(O)CN2CCN(c3cccc(C(F)(F)F)c3)CC2)cc1 (stereo not given) -11.4%
O=S(=O)(NCCCN1CCOCC1)c1ccc(F)c(Cl)c1 -0.644%
CC(=O)c1ccc(Nc2nc(C(N)c3ccccc3Cl)cs2)cc1 (stereo not given) 49.4%
Cc1ccc(C(=O)NNC(=O)OC(C)(C)C)c(Cl)c1 -7.82%
COC(c1ccccc1)(c1ccccc1)C(Oc1nc(C)cc(C)n1)C(=O)O (stereo not given) 17.2%
Nc1nnnn1/N=C/c1cc([N+](=O)[O-])ccc1O 0%
CC1CCN(c2nc3c(c(=O)[nH]c(=O)n3C)n2CCCc2ccccc2)CC1 14.1%
CCOc1ccc(-n2c(N)c(C(=O)NCC3CCCO3)sc2=S)cc1 (stereo not given) -28.6%
Cc1ccccc1NC(=O)Cc1nc(COC(=O)C(C)(C)Oc2ccc(Cl)cc2)cs1 17%
CC1CCCN(C(=O)Cn2c(=O)oc3cc(S(=O)(=O)N4CCCCC4C)ccc32)C1 (stereo not given) 11.7%
O=C(O)C(c1cccs1)C1(O)CCCCC1 (stereo not given) 5.75%
Cc1nc(-c2ccc(F)cc2)c(CC(=O)N2CCN(S(=O)(=O)c3ccc(F)cc3)CC2)s1 -7.47%
CC1(C)OC(=O)C2=C(C[C@@H](C3CC3)O[C@H]2c2ccc(Cl)cc2)O1 6.02%
Cc1ccc(-c2nn(-c3ccccc3)cc2C(=O)Nc2cccc(S(=O)(=O)N3CCOCC3)c2)cc1 -2.09%

Activity change, active:
CC1=C(C(=O)N(C(C)C)C(C)C)CC(CC(=O)NCCCCc2ccccc2)C(=O)N1CCC1=CCCCC1 (stereo not given) -59%
CCCCNc1nc2c(c(=O)n(C)c(=O)n2C)n1Cc1cccc(OC)c1 -59.5%
CCc1cc(C(N)=O)c(NC(=O)c2ccc(OC)cc2)s1 -102%
S=C(Nc1ccc(Br)cc1)NC1CCN(Cc2ccccc2)CC1 -96%
COc1ccc(C(=O)NCC(=O)N/N=C/c2ccc([N+](=O)[O-])o2)cc1OC -85.8%
